Test results published in PubChem BioAssay (NCI).
Where “and” joins values, the source holds several entries; their conditions need not be identical. Equal entries are not always repeated. This is part of a sample that, as a whole, favours compounds with a hit. Of some 83,000 tested, about 20% had one in any assay.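 Results are percent growth after 48 hours of single-concentration exposure. 100 means growth as in untreated cells, lower positive values show inhibition; negative values down to -100 show cell death.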 Calls of active or inactive are those of the source. The calls were made as follows: active = growth percent below 10; inactive = the rest.

These molecules were tested on HL-60(TB) leukemia (assay: NCI-60 one-dose screen, 48 h (100 = growth as untreated, 0 = no growth, -100 = all killed)). Conditions: 10 µM unless noted.
In the case of Nc1nc2ncc(CCNc3ccc(C(=O)NC(CCC(=O)O)C(=O)O)cc3)nc2c(=O)[nH]1 (stereo not given), the growth is reported as 144% (inactive).
In the case of O=C(CN1CCN(c2cc3c(cc2F)c(=O)c(C(=O)O)cn3C2CC2)CC1)Nc1ccc(Cl)cc1, the growth is reported as 89.5% (inactive) and 98.4% (inactive).
COC(=O)c1nc(N)nc(C(=O)OC)c1C(=O)c1ccc(OC)cc1 was tested, and the growth was 115% (inactive) and 65.7% (inactive).
COCCOc1cnc2ccn([C@H](C)c3nnc4c(F)cc(-c5cnn(C)c5)cn34)c(=O)c2c1 was tested, and the growth was 136% (inactive).
In the case of N#CC(C#N)=C/C=C/c1cccc([N+](=O)[O-])c1, the growth is reported as -10.5% (active) and -9.74% (active).
For COc1ccccc1NC(=O)N/C(N)=N/c1nc2ccccc2s1, the growth was -27.1% (active).
In the case of O=C(OCc1ccc2c(Cl)cc(Cl)c(O)c2n1)n1cncn1, the growth is reported as 17.7% (inactive).
In the case of Oc1c(Br)cc(Cl)cc1C(c1cc(Cl)cc(Br)c1O)C(Cl)(Cl)Cl, the growth is reported as 9.73% (active).
For O=C(CCl)Nc1ccc2c(c1)C(=O)c1ccccc1C2=O, the growth was 12.7% (inactive).
O=Nc1c(O)c(Cl)cc2ccccc12 was tested, and the growth was 42.7% (inactive).
CC(C)NCCCNC1=C(Cl)C(=O)c2ccccc2C1=O was tested, and the growth was 11.5% (inactive).
In the case of CC1Cc2c(N(C)C)ncnc2N(C)c2ccc(O)cc21 (stereo not given), the growth is reported as 81.1% (inactive).
In the case of O=[N+]([O-])c1ccc(N2CCN(Cc3ccccc3)CC2)c2c1no[n+]2[O-], the growth is reported as -33.2% (active).
In the case of N=C(N)c1ccc(-c2ccc(/C=C/c3ccccc3)s2)cc1, the growth is reported as -39.5% (active).
COc1cc2oc(-c3cccc(NC(=O)c4cccc(Br)c4)c3)cc(=O)c2c(OC)c1OC was tested, and the growth was 65.5% (inactive).
With O=C(NCCc1ccccc1)C1CCC(=O)N1Cc1ccc(Br)cc1 (stereo not given) the growth was 89% (inactive).
With COc1ccc(Nc2cc(C)nc(NCc3ccccc3)n2)cc1 the growth was 11.3% (inactive).
For Nc1n[nH]c2cccc(C#Cc3cccc(C(=O)Nc4cc(C(F)(F)F)cc(C(F)(F)F)c4)c3)c12, the growth was 39.7% (inactive).
COc1ccc(-c2csc(NC(=O)N3CCN(c4cc5c(cc4F)c(=O)c(C(=O)O)cn5C4CC4)CC3)n2)cc1 was tested, and the growth was -11.6% (active).
In the case of Cc1cc(C(=O)O)c(N)c(C)n1, the growth is reported as 102% (inactive).
In the case of COC(=O)CCC1=C(C)C2=NC1=CC1=NC(=CC3=NC(=Cc4[nH]c(/c(=C(/C)O)c4C)=C2)C(C(C)=O)=C3C)C(C)=C1CCC(=O)OC, the growth is reported as 78.2% (inactive).
CC1=NN(c2nc(SCC(=O)Nc3nc4ccc(C)cc4s3)nc(-c3ccccc3)c2C#N)C(=O)C1 was tested, and the growth was 111% (inactive).
With Nc1cc(N)ncn1 the growth was 47.3% (inactive).
In the case of CC[Si](CC)(CC)OC1[C@@H](O[Si](CC)(CC)CC)[C@@H](CNC(=O)NC)O[C@H]1n1cnc2c(NC(=O)Nc3ccccc3)ncnc21 (stereo not given in full), the growth is reported as -39.6% (active).
In the case of O=C(C[C@]1(O)C(=O)Nc2ccccc21)c1cccc(C(F)(F)F)c1, the growth is reported as 102% (inactive).
For N#Cc1c(O)c2c(c(O)c1C#N)C(=O)c1ccccc1C2=O, the growth was -38.1% (active).
In the case of Cc1ccc(C2CC(c3ccc(Nc4nc(NCCO)nc(NCCO)n4)cc3)=NN2c2ccc(Cl)cc2)cc1 (stereo not given), the growth is reported as 80.7% (inactive).
NCCCNc1nc2ccccc2c2c(=O)c3cccc(F)c3sc12 was tested, and the growth was 13.9% (inactive).
NNC(=O)Nc1ccccc1 was tested, and the growth was 102% (inactive).
O=Nc1c(O)ccc2ccccc12 was tested, and the growth was -26.3% (active) and 74% (inactive).
With C=CCn1c(SCC(=O)Nc2ccc(C(=O)/C=C/c3cc(OC)c(OC)c(OC)c3)cc2)nnc1-c1cc(-c2ccc(S(C)(=O)=O)cc2)nc2ccccc12 the growth was 69.8% (inactive).
For CC(=O)NCC(=O)c1ccc([N+](=O)[O-])cc1, the growth was 103% (inactive).
NCCCOc1cc2ccccc2cc1C(=O)NCCCOc1cc2ccccc2cc1C(=O)Nc1ccc(Cl)cc1O was tested, and the growth was -62% (active).
With O=S(=O)(NCCNc1cc(-c2c(-c3cccc(O)c3)nc3sccn23)ccn1)c1ccc(C(F)(F)F)cc1 the growth was 15.7% (inactive).
With O=c1c(N=Nc2nccs2)c(-c2ccccc2)[nH]n1-c1nc(-c2ccccc2)cs1 the growth was 15.8% (inactive).
In the case of C=C1C(=O)O[C@H]2[C@H]1CC/C(Cn1cc(CNCCc3c[nH]c4ccccc34)nn1)=C\CC[C@@]1(C)O[C@@H]21, the growth is reported as 26.1% (inactive).
For COc1ccc2occ(C3=C(c4c[nH]c5ccccc45)C(=O)N(O)C3=O)c2c1, the growth was 97.3% (inactive).
In the case of CCOC(=S)SCc1ccc(Cl)cc1, the growth is reported as 65.8% (inactive).
With O=C(Cc1ccccn1)C(F)(F)C(F)(F)C(F)(F)F the growth was 105% (inactive).
With COCCn1c(Nc2ccc(C(=O)NO)cc2)nc2ccccc21 the growth was 11.9% (inactive).
